Test results published in PubChem BioAssay AID720580 (National Center for Advancing Translational Sciences (NCATS), 2013).
The whole screen tested about 330,000 compounds, of which about 1,500 (0.45%) were called active. Where a call stands in place of a potency, no number is given. Not shown: some 6% with an inconclusive outcome. For the sample, actives were picked, then their nearest neighbours and some compounds at random. Unmarked numbers belong to inactive results. Calls follow the shape of the full dose curve; tested in A549 cells.

Assay: qHTS for Stage-Specific Inhibitors of Vaccinia Orthopoxvirus: Venus Reporter Primary qHTS; also: nearly all actives have a fitted effect of over 30% in size
Conditions: Vaccinia virus Venus reporter expression, fluorescence; series mostly up to 36.5 µM
Potency is read from the fitted curve at half-maximal effect.

Q: Which Potency does the source give for `COC(=O)[C@]12CCCCC=C1N(Cc1ccco1)C(=O)[C@H](CC(=O)NCC1CCCCC1)C2` here?
A: The Potency was “inactive”.

Q: For `Cc1cccc(NC(=O)c2nnn(-c3cccc(C(F)(F)F)c3)c2N)c1`, which Potency is on record?
A: Its Potency is “inactive”.

Q: Which Potency does the source give for `O=C(CSc1nc2ccccc2[nH]1)Nc1nc(-c2ccccc2)c(-c2ccccc2)o1` here?
A: Its Potency is “inactive”.

Q: For `COc1ccc(-c2nc3ccc(Br)cn3c2Cc2ccc(C)cc2)cc1OC`, which Potency is on record?
A: The Potency was “inactive”.

Q: Which Potency does the source give for `CCOc1cc(C=NNC(=O)CCCC(=O)NN=Cc2ccc(O)c(OCC)c2)ccc1O` here?
A: The Potency was “inactive”.

Q: Which Potency does the source give for `Cc1ccc(C(=O)O)cc1NC(=O)c1ccc(Cn2nc(C)c(Cl)c2C)o1` here?
A: The Potency was “inactive”.

Q: For `O=C(c1cnn2c1NC(=C1CC1)C=C2C(F)F)N1CCc2ccccc2C1`, which Potency is on record?
A: The Potency was “inactive”.

Q: Which Potency does the source give for `CCC(C(=O)NCc1ccccc1)n1c(Cc2cc(F)cc(F)c2)nc2ccccc21` (centres undefined) here?
A: The Potency was “inactive”.

Q: With `Cc1c(Cl)c([N+](=O)[O-])nn1Cc1ccc(C(=O)N/N=C\c2cc(Cl)ccc2O)o1` as the compound, how does the Potency read?
A: Its Potency is 5.62 µM (active).

Q: With `CCCCn1c(N)c(N(CCOC)C(=O)c2cccc(OCc3ccccc3)c2)c(=O)[nH]c1=O` as the compound, how does the Potency read?
A: Its Potency is “inactive”.

Q: For `CCCc1nc2sc3c(c2c(=O)n1NC(=O)CCCl)CCCC3`, which Potency is on record?
A: The Potency was 7.94 µM (active).

Q: Which Potency does the source give for `CN(CC(=O)O)C(=O)c1ccccc1` here?
A: The Potency was “inactive”.

Q: With `CCCCCc1c(Cc2ccccc2)ncn1CCc1ccccc1OC` as the compound, how does the Potency read?
A: The Potency was 1.41 µM (active).

Q: Which Potency does the source give for `CCOc1ccc(CCN2C(=S)N([C@@H](CC(C)C)CN3CCC[C@@H]3CN3C(=S)NC[C@@H]3Cc3ccc(O)cc3)C[C@@H]2CC(C)C)cc1` here?
A: Its Potency is “inactive”.

Q: With `CNc1cncc(-c2ccc(NS(C)(=O)=O)cc2)n1` as the compound, how does the Potency read?
A: The Potency was “inactive”.

Q: For `CCC(c1nc2ccccc2[nH]1)n1c(=O)c(-c2cccs2)nc2ccccc21` (centres undefined), which Potency is on record?
A: Its Potency is “inactive”.

Q: With `Cc1cc(/C=C2/SC(=O)N(CC(=O)N3CCCC3)C2=O)ccc1N1CCOCC1` as the compound, how does the Potency read?
A: Its Potency is “inactive”.

Q: With `COc1cc2nc(N3CCCN(C)CC3)nc(NC3CC3)c2cc1OC` as the compound, how does the Potency read?
A: Its Potency is “inactive”.

Q: Which Potency does the source give for `Cc1ccc(CCC(=O)Nc2ncc(Cc3cc(Cl)ccc3Cl)s2)o1` here?
A: The Potency was 4.47 µM (active).

Q: For `COc1cccc(/C=C2\SC(=S)N(CCCC(=O)N3CCOCC3)C2=O)c1`, which Potency is on record?
A: The Potency was 12.6 µM (active).

Q: Which Potency does the source give for `CN(C)Cc1cn(-c2ccccc2)nc1-c1ccccc1` here?
A: Its Potency is “inactive”.

Q: For `O=c1[nH]c(NCCO)nnc1Cc1ccc(Cl)cc1`, which Potency is on record?
A: The Potency was “inactive”.

Q: For `CCCCCCCNc1ccc(/C=C/c2ccnc3ccccc23)cc1`, which Potency is on record?
A: The Potency was “inactive”.

Q: For `CCCCOc1ccc(C(=O)NO)cc1`, which Potency is on record?
A: The Potency was “inactive”.

Q: With `CC(C)C[C@H]1CN([C@@H](Cc2ccccc2)CN2CCC[C@@H]2CN2C(=O)C(=O)NC[C@@H]2Cc2ccc(O)cc2)C(=O)C(=O)N1CCc1ccccc1` as the compound, how does the Potency read?
A: Its Potency is “inactive”.

Q: With `COC1=C(N2CCOCC2)C(=O)c2ccccc2C1=O` as the compound, how does the Potency read?
A: The Potency was “inactive”.

Q: With `O=C(Nc1ccccc1Cl)/C(Cl)=C(\Cl)S(=O)c1ccccc1` (centres undefined) as the compound, how does the Potency read?
A: The Potency was 10 µM (active).

Q: With `CCOC(=O)N1CCN(C(=O)C[C@@H]2C[C@@]3(C(=O)OC)CCCCC=C3N(CCC3=CCCCC3)C2=O)CC1` as the compound, how does the Potency read?
A: The Potency was “inactive”.

Q: For `COC(=O)NC1(C(F)(F)F)NC(=O)N(C2CCCCC2)C1=O` (centres undefined), which Potency is on record?
A: The Potency was “inactive”.

Q: With `CCc1ccc(-c2nn(-c3ccccc3C)cc2C(=O)N2CCN(C3CCS(=O)(=O)C3)CC2)cc1` (centres undefined) as the compound, how does the Potency read?
A: The Potency was “inactive”.

Q: For `Cc1ccc(NC(=S)NC(=O)c2ccc(-c3ccccc3)cc2)cc1`, which Potency is on record?
A: The Potency was “inactive”.

Q: Which Potency does the source give for `COc1ccc(C2=Nc3ccccc3NC(=O)C2N(C(=O)c2cc3ccccc3[nH]2)c2ccccc2)cc1` (centres undefined) here?
A: The Potency was “inactive”.

Q: With `Brc1ccc2ncnc(NCc3cccnc3)c2c1` as the compound, how does the Potency read?
A: The Potency was “inactive”.

Q: Which activity change, negative = inhibition does the source give for `COC(=O)c1ccc(COc2ccc(/C=N/NC(=O)C(=O)Nc3ccc(OC)cc3)cc2OC)o1` here?
A: The activity change, negative = inhibition was 4.27% [at 7.34 µM].

Q: With `COc1ccc(OC)c(NC(=O)c2sc3nc(C)cc(C)c3c2N)c1` as the compound, how does the Potency read?
A: Its Potency is “inactive”.

Q: For `CC1(C(=O)NCC2CCOCC2)Cc2c(-c3cccc(C(N)=O)c3)ccnc2O1` (centres undefined), which Potency is on record?
A: The Potency was “inactive”.

Q: With `COc1ccc(CS(=O)/C(Cl)=C(/Cl)C(=O)Nc2ccc(OC)nc2)cc1` (centres undefined) as the compound, how does the Potency read?
A: The Potency was 5.62 µM (active).

Q: Which Potency does the source give for `Cc1ccccc1-c1csc(C(O)c2cccc(Cl)c2)n1` (centres undefined) here?
A: Its Potency is “inactive”.

Q: With `CCOc1ccc(/C=N\NC(=O)c2c(C)nc3cc(C)ccn23)cc1` as the compound, how does the Potency read?
A: Its Potency is “inactive”.

Q: Which Potency does the source give for `O=C(Nc1ccc(Cl)c(C(F)(F)F)c1)C1Cc2c(-c3ccccc3Oc3ccccc3)ccnc2O1` (centres undefined) here?
A: Its Potency is “inactive”.

Q: Which Potency does the source give for `O=Cc1cn(-c2ccccc2)nc1-c1ccccn1` here?
A: Its Potency is “inactive”.

Q: Which Potency does the source give for `C=CCC[C@H](Cc1ccc(F)cc1)C(=O)OC[C@@H](NC(=O)[C@@H](CC=C)CC(=O)N[C@H](CO)Cc1ccccc1)C(C)(C)C` here?
A: Its Potency is 11.2 µM (active).

Q: Which Potency does the source give for `CCCCC[C@H](C)N1C[C@@H](COCc2ccccc2)Oc2cc(N3CC[C@@H](N(C)C)C3)ccc2S1(=O)=O` here?
A: The Potency was “inactive”.

Q: With `COC(=O)C1=CN(c2c(C)cc(C)cc2C)C(N)=C(C#N)C1c1cccc(F)c1` (centres undefined) as the compound, how does the Potency read?
A: The Potency was “inactive”.

Q: With `CCOc1cc(N2CCOCC2)c(OCC)cc1NC(=O)COc1cccc2cccnc12` as the compound, how does the Potency read?
A: The Potency was 12.6 µM (active).

Q: For `COC(=O)C1CCCCN1Cc1ccc2c(c1)CN(Cc1cc(OC)c3c(c1)OCO3)CCO2` (centres undefined), which Potency is on record?
A: Its Potency is “inactive”.

Q: For `C=CC[C@@H](CC(=O)N[C@H](CO)Cc1ccccc1)C(=O)N[C@H](C)COC(=O)[C@@H](CC=C)Cc1ccc(F)cc1`, which Potency is on record?
A: The Potency was “inactive”.

Q: Which Potency does the source give for `COc1cc(C(O)c2nc(-c3cnn(C)c3)cs2)ccc1F` (centres undefined) here?
A: Its Potency is “inactive”.

Q: For `COC(=O)[C@]12CCCCC=C1N(Cc1ccco1)C(=O)[C@H](CC(=O)NCCCCc1ccccc1)C2`, which Potency is on record?
A: The Potency was “inactive”.
